These results are taken from PubChem BioAssay (Tox21).

Values joined by “and” are separate entries in the source; they are usually repeats but may differ in a detail not shown here. Equal entries are not always repeated. A number with no mark means an inactive call. Inconclusive results are not listed. Active and inactive are the calls of the source. Unless noted, the call rests on the fitted dose curve; in most records, active means well fitted curve in the direction sought with a large enough effect in the repeat runs; inconclusive means weak or mixed curves; inactive means no such curve, though single readings can be large; an effect the other way counts as inactive or inconclusive.

The nature of test [1]: Caspase-3/7 induction in HepG2 cells by small molecules, qHTS assay (AID 1346978). Further: nearly all actives have a fitted effect of over 15% in size. An outline of the steps:
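Wild-type HepG2 cells, 2,000/well, settled 5 hr at 37 C and 5% CO2, then compound-treated for 17 hr; caspase-3/7 activity read by luminescent Caspase-Glo 3/7 after 30 min at room temperature.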
A general note: qHTS replaces the single test concentration by a dilution series.

A short description of test [2]: Caspase-3/7 induction in CHO-K1 cells by small molecules, qHTS cell viability counter screen (AID 1346979). Further: nearly all actives have a fitted effect of over 35% in size. Further: potency means the concentration at half of the fitted maximal effect. An outline of the steps:
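CHO-K1 wt, 1,500 cells/well; 5hr pre-incubation 37C/5% CO2; compound pin transfer (DMSO); 16hr exposure; CellTiter-Fluor added, 1hr, fluorescence read.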

Test [3] can be described thus: Caspase-3/7 induction in CHO-K1 cells by small molecules, qHTS assay (AID 1346980). Further: nearly all actives have a fitted effect of over 15% in size. The gist of the method:
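Wild-type CHO-K1 cells exposed to compounds for 17hr at 37 C, 5% CO2. Caspase-3/7 activity then measured by Caspase-Glo 3/7 luminescence after 30min at room temperature.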

Test [4] is described as follows: Caspase-3/7 induction in HepG2 cells by small molecules, qHTS cell viability counter screen (AID 1346981). Further: nearly all actives have a fitted effect of over 30% in size. Further: potency means the concentration at half of the fitted maximal effect. The gist of the method:
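Steps: seed 2,000 HepG2 cells per well; incubate 5 hr at 37 C; pin-add compounds in DMSO; incubate 16 hr; add CellTiter-Fluor; after 1 hr at 37 C and 5% CO2, read fluorescence.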

Test [5] addresses Nuclear receptor subfamily 1 group I member 2 (Homo sapiens) (UniProt O75469). Briefly: Human pregnane X receptor (PXR) small molecule agonists, qHTS assay (AID 1346982). Further: nearly all actives have a fitted effect of over 35% in size. Further: potency means the concentration at half of the fitted maximal effect. The gist of the method:
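Agonist mode qHTS: PXR-Luc HepG2 cells plated 5 hr before DMSO-dissolved compounds were pinned in, cultured 24 hr at 37 C, 5% CO2; ONE-Glo luminescence readout.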

Test [6] addresses Acetylcholinesterase (Homo sapiens) (UniProt P22303). Briefly: Acetylcholinesterase (AChE) small molecule antagonists: fluorescence cell-based qHTS assay (AID 1347398; calls by dose curve; further: nearly all actives have a fitted effect of over 50% in size). Particulars: Potency: AChE activity. The gist of the method:
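SH-SY5Y cells (2000/well), attached overnight, incubated with compound 30 min at 37 C. Acetylthiocholine plus Thiolite Green then added for 40 min at room temperature. Thiocholine fluorescence (Ex/Em 490/520 nm) reports cellular AChE activity.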

For test [7] the target is unchanged. Briefly: Acetylcholinesterase (AChE) small molecule antagonists: enzyme-based qHTS assay with human liver microsomes (AID 1347399; calls by dose curve; further: nearly all actives have a fitted effect of over 60% in size). Particulars: Potency: qHTS inhibition. The gist of the method: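 Recombinant human AChE (50 mU/mL in the enzyme mix) and human liver microsomes (0.25 mg/mL final) were preincubated with compound and NADPH (0.25 mg/mL final) for 30 min at 37 C. Acetylthiocholine/DTNB was then added; thiocholine was read colorimetrically after 10 min at room temperature.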

The target in test [8] is Cytochrome P450 2D6 (Homo sapiens) (UniProt P10635). Briefly: Cytochrome P450 Family 2 Subfamily D Member 6 (CYP2D6) small molecule antagonists: luciferase reporter qHTS assay (AID 1671196). Further: nearly all actives have a fitted effect of over 50% in size. Further: potency means the concentration at half of the fitted maximal effect. The gist of the method:
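P450-Glo format: CYP2D6 converts a proluciferin substrate to luciferin in an NADPH-driven reaction lasting 1 h at room temperature. Light output, proportional to CYP2D6 activity, reflects interference by test chemicals.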
(Reporter assays use an easily measured gene product as a stand-in for the process of interest.)

The target of test [9] is Cytochrome P450 2C19 (Homo sapiens) (UniProt P33261). Briefly: Cytochrome P450 Family 2 Subfamily C Member 19 (CYP2C19) small molecule antagonists: luciferase reporter qHTS assay (AID 1671197). Further: nearly all actives have a fitted effect of over 65% in size. Further: potency means the concentration at half of the fitted maximal effect. The gist of the method:
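Compounds were tested on CYP2C19 activity via proluciferin conversion to luciferin. The 37C, 1 h reaction followed NADPH addition; detection reagent stopped it.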

Test [10] deals with Cytochrome P450 2C9 (Homo sapiens) (UniProt P11712). Briefly: Cytochrome P450 Family 2 Subfamily C Member 9 (CYP2C9) small molecule antagonists: luciferase reporter qHTS assay (AID 1671198). Further: nearly all actives have a fitted effect of over 50% in size. Further: potency means the concentration at half of the fitted maximal effect. The gist of the method:
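P450-Glo proluciferin substrate with CYP2C9 enzyme; 10 min RT preincubation, then NADPH regeneration 1 h at 37C; luciferin detection reagent 20 min RT, luminescence in relative luminescence units.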

Test [11] deals with Cytochrome P450 1A2 (Homo sapiens) (UniProt P05177). Briefly: Cytochrome P450 Family 1 Subfamily A Member 2 (CYP1A2) small molecule antagonists: luciferase reporter qHTS assay (AID 1671199). Further: nearly all actives have a fitted effect of over 50% in size. Further: potency means the concentration at half of the fitted maximal effect. An outline of the steps: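 Inhibition of CYP1A2 conversion of proluciferin to luciferin, detected by luminescence. Reaction run 1 h at room temperature with NADPH regeneration after brief compound preincubation.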
Chain of Cytochrome P450 1A2 (Homo sapiens) (P05177 whole entry, looked up): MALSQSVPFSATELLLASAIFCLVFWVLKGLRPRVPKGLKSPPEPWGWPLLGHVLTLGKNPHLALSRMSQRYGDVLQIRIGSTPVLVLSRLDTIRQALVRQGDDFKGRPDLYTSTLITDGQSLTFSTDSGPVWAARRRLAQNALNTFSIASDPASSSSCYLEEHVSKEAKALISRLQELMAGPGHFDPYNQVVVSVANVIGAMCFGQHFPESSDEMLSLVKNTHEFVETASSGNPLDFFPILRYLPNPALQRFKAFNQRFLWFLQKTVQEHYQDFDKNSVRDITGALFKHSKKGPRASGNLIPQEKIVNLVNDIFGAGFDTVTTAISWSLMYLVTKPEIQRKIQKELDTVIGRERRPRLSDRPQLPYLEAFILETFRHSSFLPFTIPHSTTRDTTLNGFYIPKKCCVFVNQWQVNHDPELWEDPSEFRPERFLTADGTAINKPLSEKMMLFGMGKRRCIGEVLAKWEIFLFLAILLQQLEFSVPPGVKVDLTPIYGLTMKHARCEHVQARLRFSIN

Test [12] addresses Voltage-gated inwardly rectifying potassium channel KCNH2 (Homo sapiens) (UniProt Q12809). Briefly: Human Ether-a-go-go-Related Gene (hERG) channel small molecule antagonists: fluorescence cell-based qHTS assay (AID 1671200). The gist of the method: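 Read-out: thallium influx as a surrogate for potassium, tracked as fluorescence (480 nm ex/540 nm em) every second for 2 min after Stimulus Buffer addition in dye-loaded hERG-U2OS cells.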
For orientation: Block of hERG is tested as a sign of cardiac risk.

Test [13] has as its target Cytochrome P450 3A4 (Homo sapiens) (UniProt P08684). Briefly: Cytochrome P450 Family 3 Subfamily A Member 4 (CYP3A4) small molecule antagonists: luciferase reporter qHTS assay (AID 1671201). The gist of the method: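 Luminescent readout (RLU) proportional to CYP3A4 activity, from luciferin generated off a proluciferin substrate. Enzyme–substrate mix plus compound 10 min at room temp, NADPH regeneration 1 h, detection reagent 20 min.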

The target in test [14] is Acetylcholinesterase (Homo sapiens) (UniProt P22303). Briefly: Acetylcholinesterase (AChE) small molecule antagonists: colormetric cell-based qHTS assay (AID 1347395; calls by dose curve; further: nearly all actives have a fitted effect of over 30% in size). The gist of the method: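 SH-SY5Y cells; cpd 30 min 37 C; + DTNB/acetylthiocholine, 90 min 37 C; colorimetric thiocholine read; qHTS.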
Chain of Acetylcholinesterase (Homo sapiens) (P22303 whole entry, looked up): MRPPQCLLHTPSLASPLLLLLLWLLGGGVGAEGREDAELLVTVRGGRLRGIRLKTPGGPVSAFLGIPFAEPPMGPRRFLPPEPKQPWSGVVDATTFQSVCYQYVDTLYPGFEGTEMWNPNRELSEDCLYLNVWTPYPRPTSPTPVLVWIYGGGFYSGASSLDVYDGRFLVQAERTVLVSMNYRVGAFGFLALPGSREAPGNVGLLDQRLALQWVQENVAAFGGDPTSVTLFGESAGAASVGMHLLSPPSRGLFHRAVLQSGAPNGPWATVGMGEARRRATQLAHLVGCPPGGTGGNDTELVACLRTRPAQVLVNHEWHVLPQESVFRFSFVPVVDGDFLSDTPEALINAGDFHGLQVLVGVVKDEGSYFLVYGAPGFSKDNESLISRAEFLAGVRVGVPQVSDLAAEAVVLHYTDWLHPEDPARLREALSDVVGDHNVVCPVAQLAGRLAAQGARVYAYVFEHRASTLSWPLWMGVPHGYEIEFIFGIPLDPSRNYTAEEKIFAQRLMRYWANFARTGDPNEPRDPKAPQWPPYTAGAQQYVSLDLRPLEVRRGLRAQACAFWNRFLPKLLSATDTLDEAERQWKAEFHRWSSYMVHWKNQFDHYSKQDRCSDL
The target is the same in test [15]. Briefly: Acetylcholinesterase (AChE) small molecule antagonists: enzyme-based qHTS assay (AID 1347397; calls by dose curve; further: nearly all actives have a fitted effect of over 55% in size). The following applies: Potency: AChE enzyme activity inhibition. The gist of the method:
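Recombinant human AChE (50 mU/mL) preincubated with compound 30 min at room temperature; acetylthiocholine plus DTNB then added, and thiocholine formation read colorimetrically after 10 min at room temperature. DMSO served as vehicle control.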

For test [16], the target named is Nuclear receptor subfamily 1 group I member 2 (Rattus norvegicus) (UniProt Q9R1A7). Briefly: Rat pregnane X receptor (rPXR) activation by small molecules, qHTS assay (AID 1346983). Further: nearly all actives have a fitted effect of over 20% in size. Particulars: rPXR luciferase reporter cells, One-Glo luminescence, 24 h; max activation: hits give high values. The gist of the method: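 Cell-based rPXR activation assay: rPXR cells, 2,000 per well, rested 5hr at 37 C, then exposed to compounds in DMSO for 24 hr at 37 C. Luciferase activity read by One-Glo luminescence after 30 min at room temperature.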
On the % scale 0 is the no-effect control and ±100 the full control effect.

Chain of Voltage-gated inwardly rectifying potassium channel KCNH2 (Homo sapiens) (Q12809 whole entry, looked up): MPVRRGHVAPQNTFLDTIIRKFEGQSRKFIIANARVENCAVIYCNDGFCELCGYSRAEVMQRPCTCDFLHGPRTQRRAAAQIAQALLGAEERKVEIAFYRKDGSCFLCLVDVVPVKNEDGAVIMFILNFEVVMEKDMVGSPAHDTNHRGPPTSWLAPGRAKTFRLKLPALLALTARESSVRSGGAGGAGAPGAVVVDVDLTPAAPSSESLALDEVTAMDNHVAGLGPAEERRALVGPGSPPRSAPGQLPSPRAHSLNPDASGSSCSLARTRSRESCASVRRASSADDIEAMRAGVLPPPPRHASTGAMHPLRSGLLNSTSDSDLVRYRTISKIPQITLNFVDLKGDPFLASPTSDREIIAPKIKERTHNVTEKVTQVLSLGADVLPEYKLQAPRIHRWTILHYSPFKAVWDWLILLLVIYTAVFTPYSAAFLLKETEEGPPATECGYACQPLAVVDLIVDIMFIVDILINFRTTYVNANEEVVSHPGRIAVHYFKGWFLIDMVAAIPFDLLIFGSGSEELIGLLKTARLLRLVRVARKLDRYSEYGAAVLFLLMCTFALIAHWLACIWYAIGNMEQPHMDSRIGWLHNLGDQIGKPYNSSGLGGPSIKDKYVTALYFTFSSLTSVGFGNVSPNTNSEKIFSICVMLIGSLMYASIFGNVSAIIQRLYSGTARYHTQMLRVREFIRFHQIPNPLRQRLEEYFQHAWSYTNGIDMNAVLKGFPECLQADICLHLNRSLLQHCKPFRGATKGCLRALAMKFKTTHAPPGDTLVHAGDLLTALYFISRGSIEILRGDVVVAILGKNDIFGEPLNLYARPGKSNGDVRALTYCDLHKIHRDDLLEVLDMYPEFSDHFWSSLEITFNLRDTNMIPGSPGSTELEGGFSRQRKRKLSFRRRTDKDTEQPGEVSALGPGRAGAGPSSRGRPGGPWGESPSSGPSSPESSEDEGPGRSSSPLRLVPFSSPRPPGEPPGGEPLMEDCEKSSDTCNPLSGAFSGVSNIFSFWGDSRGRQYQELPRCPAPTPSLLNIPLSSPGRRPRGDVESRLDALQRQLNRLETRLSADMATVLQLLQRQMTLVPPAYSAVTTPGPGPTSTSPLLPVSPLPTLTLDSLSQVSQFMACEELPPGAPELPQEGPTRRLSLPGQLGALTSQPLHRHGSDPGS
Chain of Cytochrome P450 3A4 (Homo sapiens) (P08684 whole entry, looked up): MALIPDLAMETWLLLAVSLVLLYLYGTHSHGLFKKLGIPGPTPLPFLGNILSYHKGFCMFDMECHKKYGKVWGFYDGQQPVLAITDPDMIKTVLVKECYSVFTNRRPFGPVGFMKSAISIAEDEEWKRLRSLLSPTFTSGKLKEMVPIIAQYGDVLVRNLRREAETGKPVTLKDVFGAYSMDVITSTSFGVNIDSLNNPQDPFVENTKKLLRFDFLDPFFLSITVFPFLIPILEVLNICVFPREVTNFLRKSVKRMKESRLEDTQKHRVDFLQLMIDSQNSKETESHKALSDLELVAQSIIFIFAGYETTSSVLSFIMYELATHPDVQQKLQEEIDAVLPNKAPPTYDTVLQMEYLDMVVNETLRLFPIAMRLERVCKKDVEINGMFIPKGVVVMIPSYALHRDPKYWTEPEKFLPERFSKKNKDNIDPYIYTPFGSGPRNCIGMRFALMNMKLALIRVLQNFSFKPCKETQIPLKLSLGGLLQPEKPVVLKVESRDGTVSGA
Chain of Cytochrome P450 2C9 (Homo sapiens) (P11712 whole entry, looked up): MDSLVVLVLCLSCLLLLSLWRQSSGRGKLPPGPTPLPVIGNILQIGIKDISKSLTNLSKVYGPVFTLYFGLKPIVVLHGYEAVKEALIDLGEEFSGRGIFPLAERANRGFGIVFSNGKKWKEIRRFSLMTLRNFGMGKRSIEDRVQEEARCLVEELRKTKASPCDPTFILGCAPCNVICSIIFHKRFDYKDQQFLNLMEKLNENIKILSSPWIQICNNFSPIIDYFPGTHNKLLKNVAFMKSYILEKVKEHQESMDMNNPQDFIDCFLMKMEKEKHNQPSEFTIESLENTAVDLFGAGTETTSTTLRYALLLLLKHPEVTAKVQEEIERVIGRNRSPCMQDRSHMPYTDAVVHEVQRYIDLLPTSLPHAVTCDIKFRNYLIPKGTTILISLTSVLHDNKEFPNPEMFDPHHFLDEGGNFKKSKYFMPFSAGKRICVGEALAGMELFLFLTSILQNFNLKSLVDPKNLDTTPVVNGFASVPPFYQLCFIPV
Chain of Cytochrome P450 2D6 (Homo sapiens) (P10635 whole entry, looked up): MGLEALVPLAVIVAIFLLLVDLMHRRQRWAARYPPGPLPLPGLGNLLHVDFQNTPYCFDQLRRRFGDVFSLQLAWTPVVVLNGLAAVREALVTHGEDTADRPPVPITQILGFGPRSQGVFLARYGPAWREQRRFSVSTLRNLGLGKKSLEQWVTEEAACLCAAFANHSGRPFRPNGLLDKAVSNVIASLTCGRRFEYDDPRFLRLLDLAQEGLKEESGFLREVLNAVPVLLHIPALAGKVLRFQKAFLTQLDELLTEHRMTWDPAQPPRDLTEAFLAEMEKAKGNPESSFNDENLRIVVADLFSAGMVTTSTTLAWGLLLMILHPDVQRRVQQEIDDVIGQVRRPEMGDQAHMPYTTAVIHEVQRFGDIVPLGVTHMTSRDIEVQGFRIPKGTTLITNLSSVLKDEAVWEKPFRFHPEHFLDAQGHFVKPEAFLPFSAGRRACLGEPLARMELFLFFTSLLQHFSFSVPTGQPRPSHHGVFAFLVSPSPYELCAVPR
Chain of Nuclear receptor subfamily 1 group I member 2 (Homo sapiens) (O75469 whole entry, looked up): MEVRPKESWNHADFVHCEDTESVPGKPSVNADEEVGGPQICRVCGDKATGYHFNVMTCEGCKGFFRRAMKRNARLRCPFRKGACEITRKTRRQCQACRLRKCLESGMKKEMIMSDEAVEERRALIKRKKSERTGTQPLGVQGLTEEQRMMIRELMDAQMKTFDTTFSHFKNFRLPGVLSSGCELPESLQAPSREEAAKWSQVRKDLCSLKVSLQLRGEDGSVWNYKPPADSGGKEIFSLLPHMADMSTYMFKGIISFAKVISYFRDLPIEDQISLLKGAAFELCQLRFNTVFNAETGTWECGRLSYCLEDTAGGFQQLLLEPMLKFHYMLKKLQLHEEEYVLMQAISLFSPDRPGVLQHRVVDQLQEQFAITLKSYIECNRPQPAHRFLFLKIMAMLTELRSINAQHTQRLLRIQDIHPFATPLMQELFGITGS
Chain of Cytochrome P450 2C19 (Homo sapiens) (P33261 whole entry, looked up): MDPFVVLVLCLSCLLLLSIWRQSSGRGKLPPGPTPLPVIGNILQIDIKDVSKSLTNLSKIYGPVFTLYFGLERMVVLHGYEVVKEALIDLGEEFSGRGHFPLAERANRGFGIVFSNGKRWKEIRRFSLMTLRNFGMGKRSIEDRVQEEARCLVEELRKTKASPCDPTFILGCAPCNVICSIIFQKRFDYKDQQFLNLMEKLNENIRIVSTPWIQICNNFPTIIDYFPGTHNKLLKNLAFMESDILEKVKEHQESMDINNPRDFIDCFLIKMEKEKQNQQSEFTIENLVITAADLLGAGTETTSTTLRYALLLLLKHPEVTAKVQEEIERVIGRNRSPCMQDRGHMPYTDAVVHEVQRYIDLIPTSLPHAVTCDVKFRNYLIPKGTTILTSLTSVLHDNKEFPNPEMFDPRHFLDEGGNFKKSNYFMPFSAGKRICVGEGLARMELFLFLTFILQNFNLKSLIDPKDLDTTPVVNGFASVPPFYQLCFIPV

As for `NC(=O)CI`, the Potency result in [1], in [2], in [3], in [4], in [6] and in test [7] was “inactive” throughout. In addition, the Potency entry in test [12] and in test [13] was “inactive” in each case. Moreover, the Potency in test [5] was 69.1 µM (active); in test [8], 63.8 µM (active); in test [9] it was 80.4 µM (active); in test [10] it was 63.8 µM (active); in [11], 35.9 µM (active).
As for `O=C(CCl)c1ccc(Cl)cc1Cl`, the Potency result in [1], in test [3], in test [14], in test [15], in [6] and in [7] was “inactive” throughout. Besides, the Potency result in [12] and in test [13] was “inactive” throughout. Besides, the Potency in test [2] is 68.2 µM (active) and 26.6 µM (active); in test [5], 60.8 µM (active) and 29.8 µM (active); in test [8] it was 39.8 µM (active) and 38.9 µM (active); in test [9] it was 17.8 µM (active) and 9.77 µM (active); in [10], 12.6 µM (active) and 17.4 µM (active); in test [11], 35.4 µM (active) and 12.9 µM (active).
Consider `C=COC(C)=O`, for which the Potency result in test [1], in [2], in test [3], in test [4], in [5] and in test [15] was “inactive” throughout. Moreover, the Potency result in test [6], in test [7], in [9], in test [10], in test [12] and in test [13] was “inactive” throughout. The Potency in test [11] was 41.3 µM (active).
Take `O=S(=O)(Cl)c1ccccc1`: the Potency result in [1], in test [2], in [3], in [4], in test [5] and in test [15] was “inactive” throughout. Besides, the Potency result in test [6], in test [7], in test [9], in [10], in test [11] and in test [12] was “inactive” throughout. The Potency result in test [13] was “inactive”.
Consider `C[C@@H]1CC[C@H]2[C@@H](C)C(=O)O[C@@H]3O[C@@]4(C)CC[C@@H]1[C@]32OO4`, for which the Potency result in test [1], in test [3], in [4] and in test [12] was “inactive” each time. Moreover, the Potency in test [2] is 4.22 µM (active).
Regarding `C[N+](C)(C)CCCl`, the Potency entry in test [1], in test [2], in test [3], in [4], in test [14] and in test [15] was “inactive” each time. Also, the Potency result in test [6], in [7], in [8], in [9], in test [10] and in test [11] was “inactive” throughout. The Potency entry in [12] and in test [13] was “inactive” each time.
For `Nc1ccc(N=Nc2ccc(-c3ccc(N=Nc4c(S(=O)(=O)O)cc5cc(S(=O)(=O)O)c(N=Nc6ccccc6)c(O)c5c4N)cc3)cc2)c(N)c1`, the Potency result in [1], in [3], in test [14], in [15], in test [6] and in [7] was “inactive” throughout. Further, the Potency entry in test [9] and in test [12] was “inactive” in each case. The Potency in [2] is 17.6 µM (active); in [4], 19.7 µM (active).
With `c1ccoc1`, the Potency result in test [1], in [2], in [3], in test [5], in [14] and in [15] was “inactive” each time. Besides, the Potency entry in test [6], in [7], in [8], in test [9], in [10] and in test [11] was “inactive” each time. The Potency result in test [12] and in [13] was “inactive” in each case.
Take `CN1C(=O)C(O)N=C(c2ccccc2)c2cc(Cl)ccc21` (configuration not stated): the Potency entry in [1], in test [2], in test [3], in test [15] and in test [6] was “inactive” each time. The Potency in test [5] was 28.3 µM (active). For the same compound, in [16], the max activation was -0.547%.
In the case of `CNC(C)Cc1ccccc1OC` (configuration not stated), the Potency result in test [1], in test [2], in test [3], in test [5], in test [14] and in test [15] was “inactive” in each case. For the same compound, the Potency result in [6], in test [7], in test [9], in test [10], in test [11] and in test [12] was “inactive” each time. For the same compound, the Potency result in test [13] is “inactive”. For the same compound, the Potency in [8] was 13.8 µM (active).
